Data on ten compounds can be found in ChEMBL document CHEMBL1201862, “PubChem BioAssay data set” (2004).

Among all 1,200 compounds or so, about 140 (12%) were called active. The rule behind the calls is not given here. Many of the other results were omitted from the sample, so actives are more common in it than they were.

The experiment can be described thus: restoration of mutant CFTR halide transport – FRT cells, YFP quenching, cherry-pick, dose response (AID 743402). The format is functional, cell-based.
As for `O=c1c(O)c(-c2cccs2)oc2ccc(Cl)cc12`, the AbsAC35 was 30.3 µM (active).

On to `COc1ccc(C2C3=C(COC3=O)Oc3cc4c(cc32)OCO4)cc1OC` (stereo not given), for which the AbsAC35 is 116 µM (active).

`COc1ccc(C2=Nn3c(nnc3-c3ccccc3OC)SC2)cc1OC1CCOC1` (stereo not given): the AbsAC35 is 160 µM (active).

Regarding `O=C(OCc1ccc(Br)cc1)c1cc([N+](=O)[O-])ccc1N1CCOCC1`, the AbsAC35 is 28.4 µM (active).

For `N#Cc1ccc(-c2cccs2)nc1SCc1cccnc1`, the AbsAC35 is 107 µM (active).

Turning to `CC(=O)Nc1ccc(S(=O)(=O)N2c3ccccc3C(C)=CC2(C)C)cc1`, the AbsAC35 is 42.7 µM (active).

For the compound `CCN(CC)CCC(=O)Nc1cccc2c1C(=O)c1ccccc1C2=O`, the AbsAC35 is 40.8 µM (active).

On to `CCc1ccc(OCCNc2cc(N3CCNC(C)C3)ccc2[N+](=O)[O-])cc1` (stereo not given), for which the AbsAC35 is 58.8 µM (active).

Consider `COc1ccc(NC(=O)C(=O)NCC2CCCN2S(=O)(=O)c2cccs2)cc1` (stereo not given), for which the AbsAC35 is 87.6 µM (active).

Regarding `CC(=O)c1cccc(-c2ccnc3c2CC(C(=O)NCc2ccco2)O3)c1` (stereo not given), the AbsAC35 is 40.3 µM (active).
